# Results published in PubChem BioAssay (NCATS).
# Results filed as inconclusive are left out. Values without a mark were called inactive. Activity calls are given as the source filed them. Calls follow the shape of the dose curve; as a rule, active = well fitted cell-killing curve with a large enough effect; inconclusive = small, poorly fitted or top-dose-only effect, or effect the other way; inactive = no such curve, though single readings can be large or run the other way.
# Test: Quantitative High-Throughput drug screen in 47 multiple myeloma cell lines against the NCATS MIPE library collection: ARP1_JJKsccF8 cell viability assay (AID 1918928; also: nearly all actives have a fitted effect of over 40% in size)
# Details: ARP1 myeloma cells viability, CellTiter-Glo ATP, 48 h; series mostly up to 45.8 µM; viability: at the top concentration
# Method in brief: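 Viability screen: myeloma cells (500/well) incubated 48 h at 37 °C, humidified 5% CO2, with pinned library compounds; CellTiter-Glo added, luminescence read; DMSO wells set 100%, medium-only wells 0%.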
# Potency is read from the fitted curve at half-maximal effect.
Compound,viability,Potency
Cn1c(NCCN(CCO)CCCc2ccc([N+](=O)[O-])cc2)cc(=O)n(C)c1=O,84.4%,
C[C@@H](N)C1CCC(C(=O)Nc2ccncc2)CC1 (some centres undefined),92.5%,
CCCCCCCCOc1ccccc1C(=O)Nc1ccc(C(=O)OCC[N+](C)(CC)CC)cc1,,20.9 µM (active)
NC(=NCc1ccccc1)NC(=O)c1nc(Cl)c(N)nc1N,110%,
Cc1cc(=O)c2c(O)c3c(O)cc(=O)c4c3c3c(cc(O)c1c23)C(C)(C)C=4O,,2.96 µM (active)
c1ccc2[nH]c(-c3cscn3)nc2c1,104%,
O=C(CCc1ccc(O)cc1)c1c(O)cc(O)cc1O,,1.32 µM (active)
O=C1NC(=O)C(c2ccccc2[N+](=O)[O-])=C1Nc1ccc(O)c(Cl)c1,75.5%,
CC1=C(C(=O)O)N2C(=O)[C@@H](NC(=O)[C@H](N)C3=CCC=CC3)[C@H]2SC1,116%,
CNC[C@@H](O)[C@@H](O)[C@H](O)[C@H](O)CO,99.5%,
Cc1ccc(S(=O)(=O)NC(=O)NN2CC3CCCC3C2)cc1 (centres undefined),,26.4 µM (active)
COc1c2occc2cc2ccc(=O)oc12,84.1%,
O=C(O)c1cc(=O)c2c(OCC(O)COc3cccc4oc(C(=O)O)cc(=O)c34)cccc2o1,112%,
S=c1nc[nH]c2nc[nH]c12,,2.35 µM (active)
C[C@H](Cn1cnc2c(N)ncnc21)OCP(=O)(O)O,119%,
CC(C)[C@H](N)C(=O)OCCOCn1cnc2c(=O)[nH]c(N)nc21,48.7%,
CN(C)c1ccc(O)c2c1C[C@H]1C[C@H]3[C@H](N(C)C)C(=O)C(C(N)=O)=C(O)[C@@]3(O)C(=O)C1=C2O,,16.6 µM (active)
Cc1ccc(C(=O)c2cc(O)c(O)c([N+](=O)[O-])c2)cc1,102%,
N=C(N=C(N)N)N1CCOCC1,113%,
